About 2,900 (47%) of roughly 6,200 compounds were called active. Rule as the data show it: active = inhibition above about 50%; inactive = the rest. The set was probably picked from earlier hits. This is one part of the list.
Experiment: Mycobacterium tuberculosis growth inhibition, primary screen (AID 1259343)
Conditions: inhibition: at 10 µM, stronger effect = higher value; outcome: 10 uM
In the case of `COCC(C)Nc1ncnc2c1c(-c1ccccc1)cn2-c1ccc(OC)cc1` (centres undefined), the inhibition is reported as -15.1% (inactive). In the case of `COc1c(F)cc(NS(=O)(=O)N(C)Cc2ccccc2)cc1F`, the inhibition is reported as 31.6% (inactive). For `CC(C)(C)N=C1NN=C(c2ccc3ccccc3c2)CS1`, the inhibition was 9.77% (inactive). In the case of `CC(C)c1ccc(C2NC(=O)C(O)=C2C(=O)c2cccs2)cc1` (centres undefined), the inhibition is reported as 29% (inactive). For `CC1CCCC(NC(=O)c2cncc(Br)c2)C1` (centres undefined), the inhibition was -31% (inactive). For `COc1ccc(CCN(Cc2ccc(C)o2)C(=O)CN(C(=O)c2ccccc2Cl)C2CC2)cc1OC`, the inhibition was -5.97% (inactive). For `Cc1cccc(SC2CCN(c3nncc(-c4ccccc4)n3)CC2)c1`, the inhibition was 32.6% (inactive). In the case of `O=C(Nc1cccc(-c2cccc(Cl)c2)c1)C1CCN(C(=O)c2cccnc2)CC1`, the inhibition is reported as “inactive”. With `CC(Nc1ccc(C#N)cn1)c1ccccc1Br` (centres undefined) the inhibition was 53% (active). For `O=C(Cc1cc(-c2cc3ccccc3o2)on1)N1CCCCC1`, the inhibition was 22.8% (inactive). With `CCCCNC(=S)N(C)N=Cc1c(F)c(F)c(F)c(F)c1F` the inhibition was 58% (active). With `Ic1ccc(OCCN2CCc3ccccc3C2)cc1` the inhibition was 46.5% (inactive). In the case of `CCCC1C=CCN1C(=O)c1cc(COc2ccc(C(C)=O)cc2)on1` (centres undefined), the inhibition is reported as 75.2% (active). For `Cc1ccc(NC2=C(Cl)C(=O)N(CC(C)C)C2=O)cc1`, the inhibition was 73.8% (active). In the case of `COc1ccc(C=C2N=C(c3cccc(F)c3)OC2=O)cc1`, the inhibition is reported as 3.76% (inactive). For `c1ccc(-n2nnc3c(SCc4cccnc4)ncnc32)cc1`, the inhibition was 61.4% (active). With `Clc1cc(Br)ccc1Oc1ncnc2sccc12` the inhibition was 70.4% (active). For `CCCCCCc1ccc(C(=O)Nc2ccc(-n3nc(OC)nc3-c3ccc4c(c3)OCO4)cc2)cc1`, the inhibition was 56.7% (active). With `CCC(C)n1nccc1NC(=O)c1n[nH]c2ccccc2c1=O` (centres undefined) the inhibition was 3.7% (inactive). For `Cc1ccc2nc(C3CCN(c4nncc(-c5ccc(Cl)cc5)n4)CC3)[nH]c2c1`, the inhibition was 37.6% (inactive). For `O=C(Nc1cccc(Cl)c1)Oc1ccccc1-c1ccccc1`, the inhibition was 17.6% (inactive). In the case of `CCOC(=O)c1c(C)[nH]c(C(=O)CSc2ncn[nH]2)c1C`, the inhibition is reported as -1.94% (inactive). With `Cc1[nH]c2ccccc2c1N=Nc1cccc2ccccc12` the inhibition was -9.25% (inactive). With `Cc1nc(C(C)C)sc1C(=O)Nc1nc2ccccc2[nH]1` the inhibition was 100% (active). For `Cc1cnc(C(=O)NCc2ccc3c(c2)OCO3)cn1`, the inhibition was 63.5% (active). In the case of `NCCOc1ccc(C23CC4CC(CC(C4)C2)C3)cc1`, the inhibition is reported as -5.79% (inactive). In the case of `CC(=O)N1CCC(NC(=O)c2ccc(Oc3ccccc3)cc2)CC1`, the inhibition is reported as 16.9% (inactive). In the case of `S=c1[nH]nc(SCC#Cc2ccccc2)s1`, the inhibition is reported as 47.6% (inactive). With `CN(Cc1nc(-c2cccs2)no1)CC1Cc2ccccc2O1` (centres undefined) the inhibition was “inactive”. With `CCC(=O)Nc1sc2c(c1-c1nc3ccccc3s1)CCN(C)C2` the inhibition was 30.1% (inactive). In the case of `Cc1ccc(NS(=O)(=O)c2cc(Cl)cc(Cl)c2)cc1`, the inhibition is reported as 88.4% (active). With `Cc1ccc(C)c(C=CC(=O)c2ccc(O)cc2)c1` the inhibition was 98.6% (active). For `Cn1cc(-c2nc(C(=O)NC34CC5CC(CC(C5)C3)C4)cs2)cn1`, the inhibition was 31.8% (inactive). With `N#Cc1cccc(C(=O)NCc2cccnc2OC2CCCC2)c1` the inhibition was -4.09% (inactive). With `O=C(O)c1ccc(Oc2cc(Cl)ccc2Cl)cc1` the inhibition was 45.5% (inactive). With `O=C(/C=C/c1ccc([N+](=O)[O-])s1)Nc1ccc(F)cc1F` the inhibition was 99.5% (active). In the case of `Cc1ccc(S(=O)(=O)Nc2cc(C(C)C)no2)s1`, the inhibition is reported as 43.6% (inactive). In the case of `Cc1ccc2c(c1)-c1c(s[s+]c1SCC(=O)c1ccccc1)C(C)(C)N2`, the inhibition is reported as 18.9% (inactive). In the case of `Cc1cccc(C(=O)NCCn2ncccc2=O)c1`, the inhibition is reported as 97.8% (active). With `CCOc1ccc(Cl)cc1CNc1nnnn1C` the inhibition was -8.06% (inactive). With `COc1cc(C=Cc2ccc3ccccc3n2)cc(Cl)c1OC` the inhibition was 26.8% (inactive). With `C=CC[n+]1c(-c2ccccc2)csc1Nc1ccccc1OC` the inhibition was 88.1% (active). In the case of `Cc1cccc(-c2ccc(NC(=O)C3CCN(Cc4nccs4)CC3)cc2)c1`, the inhibition is reported as 37.9% (inactive). With `CN(C)S(=O)(=O)n1cc(/C=C/c2nc(N)nc(-c3ccccc3O)n2)c2ccccc21` the inhibition was 13.7% (inactive). In the case of `c1ccc(-c2nc(SCC3CCOCO3)oc2-c2ccccc2)cc1` (centres undefined), the inhibition is reported as -19.9% (inactive). For `O=C(c1ccc(Oc2ccc(Cl)cc2)c(F)c1)N1CCC(O)CC1`, the inhibition was 5.66% (inactive). In the case of `COc1ccc(OCc2nc(C(=O)N3CCC3c3ccc(F)cc3)co2)cc1` (centres undefined), the inhibition is reported as 28.5% (inactive). For `NC(Cc1ccccc1)c1csc(Nc2nncc3ccccc23)n1` (centres undefined), the inhibition was 89.8% (active). In the case of `N#Cc1ccc(NS(=O)(=O)c2ccc(F)c(Cl)c2)nc1`, the inhibition is reported as 27% (inactive). In the case of `COc1ccc(OCCOc2ccc(C)cc2)cc1`, the inhibition is reported as “inactive”. With `O=C(c1ccc([N+](=O)[O-])cc1)N1CCN(c2nc(-c3ccccc3)c3cc(Cl)ccc3n2)CC1` the inhibition was 68% (active). For `COc1ccc2c(c1)OCC(C(=O)NS(=O)(=O)c1cccs1)C2` (centres undefined), the inhibition was 99.9% (active). For `CCC(C)C(=O)Nc1ccc(Cl)c2cccnc12` (centres undefined), the inhibition was -29.8% (inactive). With `Cc1ccccc1C1c2[nH]c3ccccc3c2CCN1C(=O)c1cccc(C#CC(C)(C)O)c1` (centres undefined) the inhibition was -3.93% (inactive). With `O=c1c(-c2ccc(O)cc2)coc2cc(O)cc(O)c12` the inhibition was 50.5% (active). In the case of `O=c1ccc(-c2cccc(Br)c2)nn1Cc1cccc(F)c1`, the inhibition is reported as 48.5% (inactive). In the case of `COC(=O)CSc1nnc(N2CCN(c3ccccc3)CC2)s1`, the inhibition is reported as 75.5% (active). For `CC(C)=CCCC(C)=CC=NNc1ccc([N+](=O)[O-])cc1`, the inhibition was 62% (active). With `O=C(O)CCc1nnc(SCc2cccc(Cl)c2)[nH]c1=O` the inhibition was 34.4% (inactive). For `CC(NC(=O)c1ccc(-c2ccccc2F)s1)C(=O)N1CCCCC1` (centres undefined), the inhibition was 18.5% (inactive). For `COc1ccc(C(=O)NCC2CCCCC2)cc1F`, the inhibition was 70.9% (active). For `C=CCn1c(-c2ccc(Cl)cc2Cl)csc1=Nc1cccc(O)c1`, the inhibition was -10.5% (inactive). In the case of `COc1cc(NC(=O)c2ccc(C)o2)cc(OC)c1`, the inhibition is reported as 81.4% (active). For `Cc1cc(NC(=O)C(C)Oc2ccc3c(=O)c(-c4ccccc4)c(C)oc3c2)no1` (centres undefined), the inhibition was 70.1% (active). With `Cc1ccc(Nc2nnc(SCC(C)C)s2)cc1` the inhibition was 94.1% (active). In the case of `COc1cccc(CC2(C(=O)O)CCN(c3ccc(Cl)cn3)CC2)c1`, the inhibition is reported as 90.8% (active). With `O=C(CNc1ccc2c(c1)OC(F)(F)O2)N1CCc2sccc2C1` the inhibition was -40% (inactive). In the case of `Clc1cnc(NN=Cc2ccco2)c(Cl)c1`, the inhibition is reported as 85.9% (active). With `CC(=O)c1cccc(CN2CCC(C(=O)Nc3ccc(Oc4cccnc4)cc3)CC2)c1` the inhibition was “inactive”. For `O=C1CCC(=O)N1OCCOc1cccc(Oc2ccccc2)c1`, the inhibition was 72% (active). In the case of `CCOc1ccc(Nc2ncnc3c2nnn3C)cc1`, the inhibition is reported as 16.3% (inactive). In the case of `COc1ccc2cc(CN(C)C(=O)CCl)ccc2c1`, the inhibition is reported as “inactive”. With `C1=C(CCNc2nncc(-c3ccccc3)n2)CCCC1` the inhibition was 61.1% (active). With `S=c1ccss1` the inhibition was 101% (active). For `Cc1sc2nc(-c3cccnc3)nc(NC(C)C(C)C)c2c1C` (centres undefined), the inhibition was -13.7% (inactive). With `O=C(Nc1ccccc1OCCCc1ccccc1)c1ccccn1` the inhibition was 22.6% (inactive). With `O=[N+]([O-])C1=C(Nc2ccc(-c3ccccc3)cc2)CS(=O)(=O)C1` the inhibition was 95.9% (active). In the case of `CC(=O)c1nnc2c(-c3ccccc3)c(C)nn2c1C`, the inhibition is reported as 89.5% (active). With `Cc1ccc(-c2cnn3c(-n4nc(C)cc4C)cc(C)nc23)cc1` the inhibition was 47.1% (inactive). For `O=C(CCc1nnc(Cc2ccc(-c3ccccc3)cc2)o1)NC1CCc2ccccc21` (centres undefined), the inhibition was 62% (active). For `CC(NC(=O)CCC1CCCO1)c1ccc(Cl)s1` (centres undefined), the inhibition was 21.7% (inactive). With `Cc1cc(C)cc(NC(=O)CSc2nc(=O)n3ccc(C)cc3n2)c1` the inhibition was -10.5% (inactive). In the case of `Nc1ccc(-n2cccc2C(=O)O)cc1`, the inhibition is reported as 93.6% (active). In the case of `Nc1ccc(Oc2ccc(N)cc2)cc1`, the inhibition is reported as -13.3% (inactive). For `O=C(OCC1CC2CCC1C2)C(c1ccccc1)n1cccn1` (centres undefined), the inhibition was 92.2% (active). With `Cc1cc(NC(=O)C(C)Oc2ccccc2)n(-c2nc3c(c(=O)[nH]2)CCC3)n1` (centres undefined) the inhibition was 100% (active). For `COC(=O)CSc1ncnc2c1nnn2-c1ccc(F)cc1`, the inhibition was 89.9% (active). In the case of `CCOC(=O)c1ccc(NC(=O)N2CCc3nc(Cc4ccccc4OC)nc(N4CCOCC4)c3C2)cc1`, the inhibition is reported as 61.8% (active). In the case of `Cc1csc(C(C#N)C(=O)CSc2nnc(NC3CC3)s2)n1` (centres undefined), the inhibition is reported as 28.8% (inactive). For `Clc1ccc(NN=C2CCN(Cc3ccccc3)CC2)cc1`, the inhibition was 94.7% (active). With `CC(=NNC(=O)NC1CCCCC1)c1ccco1` the inhibition was -56.6% (inactive). In the case of `FC(F)(F)c1ccc(NCc2csc(-c3ccco3)n2)cc1`, the inhibition is reported as 89.6% (active). For `COc1ccc(NC(=O)c2sc(=O)n(Cc3cccc(F)c3)c2C)cc1`, the inhibition was 60.5% (active). For `CCCCN(C(=O)c1nc2nccc(C)n2n1)c1ccccc1`, the inhibition was -8.51% (inactive). With `C=CCOc1ccc(C=C2N=C(c3ccccc3I)OC2=O)cc1OC` the inhibition was -4.12% (inactive). For `CC(NC(=O)c1ccc(Br)o1)C12CC3CC(CC(C3)C1)C2` (centres undefined), the inhibition was 0.12% (inactive). For `Cc1ccc(OCC(O)Cn2c(C)nc3sc4c(c3c2=O)CCC4)cc1` (centres undefined), the inhibition was 64.5% (active). With `CCNC(=O)c1cc(N2CCC(c3ccc(OC)cc3)C2)ccn1` (centres undefined) the inhibition was -14.2% (inactive). In the case of `CC(C)N(C(=O)c1ccc(-c2cccc(C(F)(F)F)c2)s1)C(C)C`, the inhibition is reported as 66.1% (active). For `N[C@H]1CN[C@H](C(=O)N2CC(N3CCCCC3)C2)C1`, the inhibition was -19.7% (inactive). With `O=C(CN1CCCC1=O)Nc1ccc(C23CC4CC(CC(C4)C2)C3)cc1` the inhibition was 81.6% (active). In the case of `O=C1NC(=S)SC1=Cc1ccc(F)cc1`, the inhibition is reported as 32.6% (inactive). For `Cc1nn(-c2ccccc2)c2[nH]cc(C(=O)NCc3ccccc3Cl)c(=O)c12`, the inhibition was 31.5% (inactive). In the case of `O=C(CSc1nnc(Cc2ccccc2)o1)c1ccc2ccccc2c1`, the inhibition is reported as 67.7% (active). With `Cc1ccc(Cc2nsc(N3CCN(c4cccc(C(F)(F)F)c4)CC3)n2)cc1` the inhibition was 24.1% (inactive). With `O=C(COc1cccc2cccnc12)NCC1CCCCC1` the inhibition was 89.7% (active). With `O=C(NCc1ccco1)C1Cc2cc(Cl)ccc2O1` (centres undefined) the inhibition was 22% (inactive). In the case of `CCCc1cc(=O)[nH]c(-n2nc(C)cc2NC(=O)Cc2ccccc2)n1`, the inhibition is reported as 99.9% (active). For `COc1cccc(C(=O)N2CCC(c3nc(-c4ccc(C(F)(F)F)cc4)no3)CC2)c1`, the inhibition was 30.8% (inactive).

Source: PubChem BioAssay AID1259343 (VanderVen Lab, College of Veterinary Medicine, Cornell …, 2017)
